High-throughput results from PubChem BioAssay.
aSyn 5UTR inh: MLPCN primary screen, SNCA 5' untranslated region | inhibition, % (tested at 7.5 µM) | alpha-synuclein 5'UTR reporter, inhibitor activity | 300,000 compounds, 0.82% hits | AID 1813, 2009; in the data active = inhibition above about 60%; inconclusive = no clear call, values can overlap the other calls;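 note: H4 neuroglioblastoma cells stably carrying SNCA 5'UTR luciferase fusion; 0% = DMSO wells and 100% = positive control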
IEC-6 tox: cytotoxicity in IEC-6 intestinal epithelial cells, primary screen, cytotoxicity control for KLF5 inhibitor project, cell-based, luminescence. IEC-6 cytotoxicity, luminescence viability. inhibition, % at 5 µM. 290,000 compounds, 0.78% hits. AID 1825, 2009;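 note: 0% = plate median of test compound wells and 100% = cytotoxic reference compound wells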
BaF3 tox: parental Ba/F3 cell viability inhibition, counter-screen for JAK2V617F inhibitor project, murine pro-B, CellTiter-Glo luminescence; AID 1486, 2009; inhibition, % at 5.6 µM; CellTiter-Glo ATP luminescence; 220,000 compounds, 1.1% hits;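 active = inhibition above a per-campaign cutoff, the mean inhibition of all tested compounds plus 3 SD, cut at about 27% in these data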;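 note: 0% = DMSO wells and 100% = JAK Inhibitor I control wells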
APP 5UTR inh: inhibitors of APP translation via 5'UTR reporter, primary screen, APP 5'UTR luciferase, SH-SY5Y cells. 190,000 compounds, 0.82% hits. inhibition, % at 2 µM. SH-SY5Y APP 5'UTR-luciferase reporter, luminescence;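 active = inhibition above a set limit, derived from the sample mean plus 3 SD, cut at about 45% in these data; inconclusive = one replicate passes the limit while the other fails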
Ba/F3 V617F tox: reduced viability of JAK2V617F-dependent Ba/F3 cells, primary screen, JAK2V617F inhibitor project, cell-based, Ba/F3 EpoR-JAK2V617F, luminescence; ATP luminescence; inhibition, % at 5.6 µM; 220,000 compounds, 1.1% hits; AID 1446, 2008;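 active = inhibition above the campaign mean plus 3 SD over all tested compounds, cut at about 24% in these data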;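 note: cytokine-independent growth of Ba/F3 cells driven by EpoR plus mutant JAK2; 0% = DMSO-treated cells and 100% = JAK inhibitor I control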
KLF5 inh: KLF5 expression inhibitors, primary screen, DLD-1 cells, luminescence; DLD-1 KLF5 promoter-luciferase reporter; inhibition, % at 5 µM; 290,000 compounds, 0.23% hits; AID 1700, 2009;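 active = inhibition above a per-plate limit of that plate's mean compound inhibition plus 3 SD, cut at about 60% in these data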;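 note: 0% = DMSO wells and 100% = LY294002 at 200 µM; higher means less KLF5 promoter-driven luciferase light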
IEC-6 tox confirm: cytotoxic compounds in IEC-6 epithelial cells, confirmation, cytotoxicity control, cell-based, luminescence. shares compounds with IEC-6 tox. IEC-6 rat intestinal epithelial viability. inhibition, % at 5 µM. 1,900 compounds, 63% hits;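 note: 0% = vehicle and 100% = reference cytotoxic drug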
Numbers without * were called inactive; ? = inconclusive; / = not tested or not shown. Sampled rows, rich in hits. Any-hit rate of the full collection: about 2.2%. Cut-off read from the data, not from the text of the source, unless noted: active = inhibition above about 22%; inactive = the rest.

SMILES	aSyn 5UTR inh	IEC-6 tox	BaF3 tox	APP 5UTR inh	Ba/F3 V617F tox	KLF5 inh	IEC-6 tox confirm
c1ccc(CN2CCC(Nc3ncnc4sccc34)CC2)cc1	-9.7	3.9	5.4	-0.1	-0.2	-9.9	/
CCOc1cc(C(=O)N(C)CC(=O)Nc2cccc(F)c2)ccc1OCC(=O)N1CCCCC1	5.5	/	/	/	/	/	/
CC(=O)c1ccc(Nc2cc(C)nc3ccccc23)cc1	14.5	38.3*	12.3	42.1	6.8	15.4	34.8*
O=S(=O)(c1cnc(Cl)c(Cl)c1)N1CCCc2ccccc21	-34.4	6.3	2.9	-12.5	3.6	4.8	/
CC1(C)CC2CC(C)(CN2C(=O)c2ccc([N+](=O)[O-])cc2[N+](=O)[O-])C1 (stereo unspecified)	-0.6	-3.2	10.2	3.2	1.6	-17.6	/
CCn1c2ccccc2c2cc(NC(=O)CNCc3ccccc3OC)ccc21	-15.6	71.1*	/	/	/	50.7	40.0*
O=C(O)CSc1cc(NS(=O)(=O)c2ccc(Br)cc2)c2ccccc2c1O	15.7	53.5*	/	/	/	-51.7	-3.3
NSc1nc(N)c2nc(-c3ccccc3)c(-c3ccccc3)nc2n1	24.3	1.0	10.9	2.9	1.7	-23.5	/
Cc1ccc(N2CC(C(=O)N3CCC(C(=O)Nc4nnc(C(C)(C)C)s4)CC3)CC2=O)cc1 (stereo unspecified)	23.5	-4.0	/	/	/	-17.0	/
CN1CCN(c2ccc(NC(=O)c3ccc(-c4ccc(Br)cc4)o3)cc2)CC1	29.1	25.4*	10.3	2.3	6.2	-33.0	-6.3
COc1ccc(-n2c(SCC(=O)Nc3ncc(Cl)cc3Cl)nc3ccccc32)cc1	30.3	69.3*	7.1	-10.1	3.8	40.9	38.8*
O=C(OCn1ncc(Br)c(Br)c1=O)c1ccc(F)cc1	64.5*	36.1*	92.8*	95.5*	84.7*	26.0	62.4*
COc1ccc(-n2c(-c3ccccc3)nnc2-c2ccc(Cl)cc2)cc1	0.7	-8.3	2.0	-14.0	-0.9	6.2	/
O=C(Nc1ccc(Cl)cc1)Nc1ccon1	-129.1	29.2*	/	/	/	-19.3	8.9
CCC(=O)N1CCN(c2ccc(Cl)cc2NC(=O)c2ccc([N+](=O)[O-])o2)CC1	-58.5	34.3*	/	/	/	-25.3	8.2
Cc1[nH]c2ccc(-c3n[nH]c(=S)n3-c3ccc(Br)cc3)cc2c1C	1.2	49.6*	3.2	-14.4	-1.9	-4.9	44.1*
Cc1cc(C(=O)NC2CCCc3c2cnn3-c2ccc(C)c(C)c2)nc(C)n1 (stereo unspecified)	-2.4	2.9	/	/	/	-1.4	/
C/C(=N\NC(=O)c1cccc(F)c1)c1ccc(Br)s1	-45.0	24.1*	14.2	-2.8	6.7	5.8	31.8*
CCN1/C(=C/C=C/c2oc3ccc(-c4ccccc4)cc3[n+]2CC)Oc2ccc(-c3ccccc3)cc21	140.4*	61.4*	78.2*	74.1*	99.8*	14.7	4.6
NC(=O)CN1C(=O)C(=O)N(Cc2ccccc2)C1=O	-14.9	-0.7	/	/	/	-30.4	/
CC1=C(C(=O)OCc2ccc3c(c2)OCO3)C(c2ccc(F)cc2)NC(=O)N1 (stereo unspecified)	18.9	38.4*	31.5*	44.2	51.6*	41.0	46.7*
CSc1nnc(NC(=O)c2nc(S(=O)(=O)Cc3ccccc3)ncc2Cl)s1	-35.3	33.8*	/	/	/	19.9	9.1
Cc1cccc(Nc2ncnc3ccc(Br)cc23)c1	3.5	42.4*	10.0	-11.6	7.1	5.1	41.9*
CCN(Cc1ccccc1)C(=O)CN1C(=O)NC(CC)(c2ccc(F)cc2)C1=O (stereo unspecified)	7.3	2.2	/	/	/	-6.9	/
O=C(c1c(Cl)nc2sccn12)N1CCN(c2cccc(Cl)c2)CC1	33.6	63.2*	75.9*	94.1*	78.3*	53.2	43.7*
SMILES	aSyn 5UTR inh	IEC-6 tox	BaF3 tox	APP 5UTR inh	Ba/F3 V617F tox	KLF5 inh	IEC-6 tox confirm
COc1ccc([N+](=O)[O-])cc1N(CC(O)CN1C(=O)NC(C)(C)C1=O)S(=O)(=O)c1ccccc1 (stereo unspecified)	-1.6	7.2	/	/	/	-27.0	/
CCOc1ccc(/C=C(/NC(=O)c2ccc(Cl)cc2)C(=O)O)cc1OCC	-86.2	3.8	-0.8	/	-4.2	9.7	/
COc1ccccc1NC(=O)Cn1nnc(C(=O)NCc2cccs2)c1N	85.5*	79.2*	/	/	/	55.7	53.5*
COc1ccc(C(Nc2ccc(S(=O)(=O)NCC3CCCO3)cc2)C(=O)NC(C)(C)C)cc1OC (stereo unspecified)	8.7	-6.9	7.7	15.4	1.7	-3.9	/
COc1ccc(N2CCN(CCCn3c(=S)[nH]c4ccccc4c3=O)CC2)cc1	-6.2	43.0*	/	/	/	3.7	13.4
O=C(Nc1c2c(nc3ccccc13)CCCC2)c1cccc([N+](=O)[O-])c1	17.3	-1.3	2.3	0.3	-0.9	-23.0	/
Cc1ccc(/C=C2/NC(=O)N(c3ccccc3)C2=O)o1	-104.7	-6.9	3.5	-31.7	0.8	-31.4	/
Nc1nc(Nc2ccccc2F)nc(N2CCCC2)c1[N+](=O)[O-]	-131.5	22.8*	/	/	/	-16.3	22.1*
O=C(Nc1ccc(N2CCN(C(=O)c3ccccc3)CC2)cc1)c1ccc2c(c1)OCO2	35.8	25.8*	70.3*	-1.6	71.5*	58.5	21.8
CCN(CC)CCC(=O)Nc1cccc2c1C(=O)c1ccccc1C2=O	-5.0	26.5*	67.6*	/	85.0*	23.2	24.3*
O=C(NC(=S)NNC(=O)c1ccccc1O)c1cccs1	-38.0	-11.2	/	/	/	-4.0	/
Cn1c(/C=C/c2cccc([N+](=O)[O-])c2)c([N+](=O)[O-])c(=O)n(C)c1=O	-193.9	11.3	/	/	/	-10.6	/
Cc1cc(C(=O)N2CCC(Cc3ccccc3)CC2)c(C)o1	-0.1	6.1	/	/	/	-16.2	/
Cc1cc(NC(=O)CSc2nccn2-c2cccc(Cl)c2)no1	-32.3	-5.2	/	/	/	-34.2	/
O=C(c1ccccc1)c1ccc(Cn2cc(CCCO)nn2)cc1	14.4	7.0	/	/	/	-13.1	/
Cc1ccccc1CN(C)Cc1cc(=O)oc2c(C)c(C)ccc12	13.6	27.7*	/	/	/	-22.0	17.7
OCC[n+]1ccc(/C=C/c2c[nH]c3ccccc23)cc1	-12.2	56.3*	84.4*	16.4	90.2*	6.3	5.0
CCCCn1c(N)c(N(CCOC)C(=O)c2ccco2)c(=O)[nH]c1=O	5.1	/	/	/	/	/	/
CC(C)n1cc(NC(=O)c2cc(-c3ccccc3)on2)cn1	-218.3	64.1*	27.6*	76.8*	40.8*	-2.7	46.2*
COc1cc2ncnc(NCc3cccc(F)c3F)c2cc1OC	6.9	35.4*	/	/	/	-8.7	28.2*
O=C(C#Cc1ccccc1)c1ccco1	-140.8	100.8*	/	/	/	53.7	28.4*
Cc1ccc2c(c1)sc(-c1ccc(N(C)C)cc1)[n+]2C	3.9	43.8*	/	/	/	32.9	30.5*
